In PubChem BioAssay one finds z-score data, which are given here for 35 molecules.

Values without a mark were called inactive. The source made the active and inactive calls.

The assay is described as follows: PSAC antagonists in infected red cells, primary screen, cell-based, P. falciparum Indochina, OD700, 1 h (AID 1154). As to conditions: P. falciparum Indochina infected RBC osmotic lysis, higher = more signal, called active from +8 up or from −8 down.
In the case of `CC(C)Cc1ccc(CN2CC[C@@H](NC(=O)Nc3ccccc3)C2)cc1`, the z-score was 1.96.

On to `CC(C)C[C@@H]1NC(=O)[C@@H]2C[C@H](C(=O)NCCCCN(C)C)[C@H](c3cccc(OCCO)c3)N2C1=O`, for which the z-score is 4.21.

As for `CC1CC/C=C\[C@H]2OC34C=CCN(C(C)C)C(=O)[C@H]3N(CCCCCCO)C(=O)[C@@H]4C2C(=O)O1` (stereo not given in full), the z-score is 0.719.

As to `COc1ccc(CCNC(=O)[C@@]2(Sc3ccc(C)cc3)CC(=O)N(C3Cc4ccccc4C3)[C@@H]2c2ccc(CO)cc2)cc1`, the z-score is 4.53.

For the molecule `COc1ccc(-c2nc(-c3ccccc3)c3c(c2C)CO[Si]3(C(C)C)C(C)C)cn1`, the z-score was 0.574.

Turning to `CCCC[C@@H]1C[C@H]1[C@@H](NC(=O)c1cccs1)c1ccc(C(F)(F)F)cc1`, the z-score is 1.5.

Take `CN1C(=O)C2C=CC(C(O)c3ccc(F)cc3)N(Nc3ccccc3)C2C1=O` (stereo not given): the z-score was 1.24.

As for `OCC1CC(c2ccccc2)=NO1` (stereo not given), the z-score was 5.51.

`COC1OC[C@]2(C)[C@H]3C4=C(CN2C(=O)OC(C)(C)C)[C@H](C)C(CO)C(CO)C4CC[C@@H]13` (stereo not given in full): the z-score is 0.884.

For `NCCCCCCNC(=O)[C@@H]1C[C@@H]2C(=O)N[C@@H](CCCCN)C(=O)N2[C@@H]1c1cccc(OCCO)c1`, the z-score is 3.51.

For the molecule `CCOC(=O)C1=C[C@@H](c2ccccc2)N(S(=O)(=O)c2ccc(C)cc2)[C@H]1c1ccccc1Cl`, the z-score is 1.35.

For the molecule `CCOc1cc(C(O)C2C=CC3C(=O)N(c4ccccc4)C(=O)C3N2Nc2ccc(C#N)cc2)ccc1O` (stereo not given), the z-score is 16.3 (active).

In the case of `CCCCCCCCCCC(O)C1C=CC2C(=O)N(C)C(=O)C2N1NC(=O)OC(C)(C)C` (stereo not given), the z-score is 8.95 (active).

As to `NCCCCCNC(=O)[C@@H]1C[C@@H]2C(=O)NCC(=O)N2[C@@H]1c1cccc(OCCO)c1`, the z-score is 2.11.

As to `[N-]=[N+]=NCc1ccccc1[C@H]1OC(c2ccc(OCCCO)cc2)=N[C@@]1(CCS(=O)(=O)c1ccccc1)C(=O)N1CCCCC1`, the z-score was 25.6 (active).

For `CCOC(=O)C[C@H]1[C@H](OC(=O)c2ccccc2-c2ccccc2)[C@@H](NC(=O)c2ccc(-c3ccccc3)cc2)c2cc(OCCCO)ccc2N1C(=O)c1ccc2ccccc2n1`, the z-score is 2.14.

As for `CCCCCCc1nc(C2CC2)cc2c1[Si](C(C)C)(C(C)C)OC2`, the z-score was 0.834.

On to `O=C1C[C@@](C(=O)NCCN2CCOCC2)(c2ccc([N+](=O)[O-])cc2)[C@@H](c2ccc(CO)cc2I)N1C1CCCCC1`, for which the z-score was 15.3 (active).

`COC(=O)[C@@]1(Cc2ccc(OC)cc2)[C@H]2c3cc(C(=O)N4CCCC4)n(Cc4c(-c5ccccc5)noc4C)c3C[C@H]2CN1C(=O)c1ccccc1`: the z-score is 5.34.

Regarding `CC(C)(C)N1CC=CC23O[C@@H]4C=CCCOC(=O)C4[C@H]2C(=O)N(CCO)[C@@H]3C1=O` (stereo not given in full), the z-score was 0.901.

In the case of `O=C1O[C@@H](c2ccccc2)[C@@H](c2ccccc2)N2[C@@H](c3ccccc3OCCO)[C@]3(C(=O)Nc4ccc(C#CCCO)cc43)[C@@H](C(=O)N3CCCCCCC3)[C@H]12`, the z-score is 1.01.

`CO[C@]12C=C(Br)[C@@H](C[C@@H]1c1cccc(C)c1)[C@@]1(CO1)C2=O`: the z-score was -0.219.

For `O=C1C2C=CC(C(O)c3ccccc3)N(Nc3ccccc3F)C2C(=O)N1c1ccccc1` (stereo not given), the z-score was 7.12.

Regarding `CC[C@H]1C2=C3C(CC[C@H]4C(OCc5ccc(F)cc5C(F)(F)F)OC[C@](C)([C@@H]34)N(C(=O)OC(C)(C)C)C2)C(COC)C1COC` (stereo not given in full), the z-score is -0.0734.

In the case of `Cc1ccc(S[C@]2(C(=O)O)CC(=O)N(C3Cc4ccccc4C3)[C@@H]2c2ccc(CO)cc2)cc1`, the z-score was 3.54.

In the case of `COc1ccc(NC(=O)O[C@H]2[C@H](OC(=O)Nc3ccccc3)[C@@H](OC(=O)Nc3ccccc3)[C@@H](OC)O[C@@H]2CO)cc1`, the z-score is 4.49.

Regarding `CCCC[C@@H]1C[C@H]1[C@@H](NC(=O)Cc1ccccc1)c1ccc(-c2ccccc2)cc1`, the z-score is 1.1.

`N#Cc1ccc(NN2C(C(O)c3ccc(F)cc3)C=CC3C(=O)N(c4ccccc4)C(=O)C32)cc1` (stereo not given): the z-score is 8.09 (active).

As for `[N-]=[N+]=NCc1ccccc1C[C@]1(C(N)=O)N=C(c2ccc(OCCCO)cc2)O[C@H]1c1ccccc1`, the z-score was 21 (active).

On to `COCCCNC(=O)[C@@]1(Cc2ccccc2N=[N+]=[N-])N=C(c2ccc(OCCCO)cc2)O[C@H]1c1ccccc1`, for which the z-score was 21.5 (active).

As for `CN(C)CCCNC(=O)[C@@H]1c2ccccc2C(=O)N(Cc2ccccc2Cl)[C@H]1c1ccc(CO)cc1`, the z-score is 3.77.

As to `C=C(/C(=C/C[C@H](OC(=O)c1ccncc1)c1ccc(CO)o1)c1cc(C(=O)OC)ccc1OC)C(C)C`, the z-score is 3.3.

As for `C=CCC(OC(C)=O)[C@@H]1[C@@H](N(Cc2ccc(-c3cccc(C(F)(F)F)c3)o2)C(=O)c2ccc(-c3ccccc3)cc2)c2cc(OCCCO)ccc2N1C(=O)c1ccc2ccccc2n1` (stereo not given in full), the z-score was 0.394.

Consider `CCCCN1CC=CC23O[C@@H]4/C=C\CCC(C)OC(=O)C4[C@H]2C(=O)N(C(CO)C(C)C)[C@@H]3C1=O` (stereo not given in full), for which the z-score is 1.65.

`[N-]=[N+]=Nc1ccccc1[C@H]1OC(c2ccc(OCCCO)cc2)=N[C@@]1(Cc1ccccc1)C(=O)N1CCCCC1`: the z-score is 31.2 (active).
